The full data set covers some 7,900 targets. This sample favours those with a hit. About 0.6% of all pairs of compound and target were hits.
Experiments:
Experiment in all cases: log2 fold change, soluble protein after heating vs DMSO (PISA); higher = thermal stabilisation; K562 cells, 10 uM, 30 min; active = over 0.2 and 3.5 SD of the protein, either way, in both replicates (recomputed)
[1] = compound: CC[C@@H]1C(=O)N(C)c2cnc(Nc3ccc(C(=O)NC4CCN(C)CC4)cc3OC)nc2N1C1CCCC1
Method in brief: (§1)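 K562 cells (2×10^6 cells/mL) were treated with 10 μM compound for 30 min, and aliquots were heated for 3 min over 48°C-58°C. Pooled aliquots were extracted in PBS with 0.5% NP-40 at 4°C, and the supernatant after 21,000xg for 90 min was measured by TMTpro 16plex LC-MS/MS with channel sums equalised. Reported thermal stability, relative to control samples and from duplicates, is a log2 fold change.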

[2] = compound: CC[C@H](C)N1C=C(C2=C(C=C(C=C21)C3=CN=C(C=C3)N4CCNCC4)C(=O)NCC5=C(C=C(NC5=O)C)C)C
Method in brief: as §1

[3] = compound: CCn1c(C(=O)N(C2CC2)C2CC2)cc2c3c(ncn3C)c(Nc3cc(C)n(C)n3)nc21
Method in brief: as §1

[4] = compound: CN(C)CC(=O)Nc1ccc2[nH]c(=O)c3ccccc3c2c1
Method in brief: as §1

rosiglitazone = compound: CN(CCOC1=CC=C(C=C1)C[C@H]2C(=O)NC(=O)S2)C3=CC=CC=N3 (racemic) [rosiglitazone]
Method in brief: as §1

sotrastaurin = compound: CN1CCN(c2nc(C3=C(c4c[nH]c5ccccc45)C(=O)NC3=O)c3ccccc3n2)CC1 [sotrastaurin]
Method in brief: as §1

Tubastatin A = compound: CN1CCc2c(c3ccccc3n2Cc2ccc(C(=O)NO)cc2)C1 [Tubastatin A]
Method in brief: as §1

[5] = compound: CNC(=O)C1=CC=CC=C1NC2=NC(=NC=C2Cl)NC3=C(C=C(C=C3)N4CCOCC4)OC
Method in brief: as §1

defactinib = compound: CNC(=O)c1ccc(Nc2ncc(C(F)(F)F)c(NCc3nccnc3N(C)S(C)(=O)=O)n2)cc1 [defactinib]
Method in brief: as §1

rucaparib = compound: CNCc1ccc(-c2[nH]c3cc(F)cc4c3c2CCNC4=O)cc1 [rucaparib]
Method in brief: as §1

encorafenib = compound: COC(=O)N[C@@H](C)CNc1nccc(-c2cn(C(C)C)nc2-c2cc(Cl)cc(NS(C)(=O)=O)c2F)n1 [encorafenib]
Method in brief: as §1

[6] = compound: COC(=O)[C@H](CCSC)NC(=O)C1=C(C=C(C=C1)NC[C@H](CS)N)C2=CC=CC=C2
Method in brief: as §1

volasertib = compound: CC[C@@H]1C(=O)N(C)c2cnc(Nc3ccc(C(=O)N[C@H]4CC[C@H](N5CCN(CC6CC6)CC5)CC4)cc3OC)nc2N1C(C)C [volasertib]
Method in brief: as §1

epoxomicin = compound: CC[C@H](C)[C@@H](C(=O)N[C@@H]([C@@H](C)O)C(=O)N[C@@H](CC(C)C)C(=O)[C@]1(CO1)C)NC(=O)[C@H]([C@@H](C)CC)N(C)C(=O)C [epoxomicin]
Method in brief: as §1

[7] = compound: CCn1cc(-c2ccnc3[nH]c(-c4cccc(CN(C)C)c4)cc23)c(-c2ccc(NC(=O)N(C)C)cc2)n1
Method in brief: as §1

[8] = compound: CN1C2=C(C3=C1C(=O)N(N=C3)CC4=CC(=CC=C4)N)SC(=C2)S(=O)C
Method in brief: as §1

[9] = compound: CN1CCC(CNc2ccc3ncc(-c4cccc(OC(F)(F)F)c4)n3n2)CC1
Method in brief: as §1

saracatinib = compound: CN1CCN(CCOc2cc(OC3CCOCC3)c3c(Nc4c(Cl)ccc5c4OCO5)ncnc3c2)CC1 [saracatinib]
Method in brief: as §1

[10] = compound: CNc1nc(-c2ccc3c(N)n[nH]c3c2)cc(N2C[C@@H](C(=O)NC3CCCCC3)CC[C@H]2C)n1
Method in brief: as §1

alvocidib = compound: CN1CC[C@H](c2c(O)cc(O)c3c(=O)cc(-c4ccccc4Cl)oc23)[C@H](O)C1 [alvocidib]
Method in brief: as §1

Measured: log2 fold change

AZI2 (UniProt Q9H6S1)
inactive: [1] -0.021 | [2] -0.063 | [3] -0.041 | [4] 0.062 | rosiglitazone -0.001 | sotrastaurin -0.046 | Tubastatin A -0.078 | defactinib 0.018 | rucaparib -0.12 | encorafenib 0.012 | [6] -0.093
active: [5] 0.453

ATP6V0A1 (UniProt Q93050)
inactive: rosiglitazone -0.082

ARFIP1 isoform 2 (UniProt P53367)
UniProt P53367, sequence (P53367 whole entry, looked up): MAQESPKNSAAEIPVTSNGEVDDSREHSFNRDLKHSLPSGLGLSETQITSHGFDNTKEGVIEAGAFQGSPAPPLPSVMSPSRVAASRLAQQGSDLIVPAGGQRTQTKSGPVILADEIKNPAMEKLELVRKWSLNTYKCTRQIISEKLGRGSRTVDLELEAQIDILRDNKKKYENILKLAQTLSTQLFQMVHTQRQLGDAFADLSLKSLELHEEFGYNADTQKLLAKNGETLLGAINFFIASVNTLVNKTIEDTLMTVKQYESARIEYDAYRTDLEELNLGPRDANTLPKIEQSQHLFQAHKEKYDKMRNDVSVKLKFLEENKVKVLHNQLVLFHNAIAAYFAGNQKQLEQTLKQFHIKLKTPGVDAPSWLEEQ
inactive: volasertib -0.134 | [2] 0.071 | epoxomicin -0.004 | [3] -0.102 | [7] 0.259 | rosiglitazone 0.088 | [8] -0.124 | saracatinib 0.026 | sotrastaurin -0.041 | [5] -0.268 | [10] 0.279
active: [9] -0.512

BSCL2 isoform 4 (UniProt Q96G97)
UniProt Q96G97, sequence (Q96G97 whole entry, looked up): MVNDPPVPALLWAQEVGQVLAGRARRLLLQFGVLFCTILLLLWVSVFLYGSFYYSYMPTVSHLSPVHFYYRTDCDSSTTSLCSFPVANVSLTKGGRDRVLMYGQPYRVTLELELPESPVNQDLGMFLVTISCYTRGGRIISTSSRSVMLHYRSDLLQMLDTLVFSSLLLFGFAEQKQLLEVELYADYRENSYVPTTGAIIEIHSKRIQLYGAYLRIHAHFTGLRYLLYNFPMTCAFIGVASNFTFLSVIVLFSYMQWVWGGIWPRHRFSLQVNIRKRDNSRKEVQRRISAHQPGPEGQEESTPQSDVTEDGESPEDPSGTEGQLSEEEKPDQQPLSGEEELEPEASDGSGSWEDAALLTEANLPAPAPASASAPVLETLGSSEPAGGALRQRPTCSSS
inactive: volasertib 0.072 | [2] 0.093 | epoxomicin -0.05 | [3] -0.004 | [7] 0 | [4] -0.006 | rosiglitazone -0.001 | [8] -0.005 | [9] -0.057 | saracatinib -0.019 | alvocidib -0.164 | Tubastatin A 0.03 | [5] -0.025 | defactinib -0.113 | [10] -0.122 | [6] -0.071

ADD2 isoform 9 (UniProt P35612)
inactive: volasertib -0.1 | rosiglitazone 0.196 | sotrastaurin -0.122

ADD3 isoform 2 (UniProt Q9UEY8)
UniProt Q9UEY8, sequence (Q9UEY8 whole entry, looked up): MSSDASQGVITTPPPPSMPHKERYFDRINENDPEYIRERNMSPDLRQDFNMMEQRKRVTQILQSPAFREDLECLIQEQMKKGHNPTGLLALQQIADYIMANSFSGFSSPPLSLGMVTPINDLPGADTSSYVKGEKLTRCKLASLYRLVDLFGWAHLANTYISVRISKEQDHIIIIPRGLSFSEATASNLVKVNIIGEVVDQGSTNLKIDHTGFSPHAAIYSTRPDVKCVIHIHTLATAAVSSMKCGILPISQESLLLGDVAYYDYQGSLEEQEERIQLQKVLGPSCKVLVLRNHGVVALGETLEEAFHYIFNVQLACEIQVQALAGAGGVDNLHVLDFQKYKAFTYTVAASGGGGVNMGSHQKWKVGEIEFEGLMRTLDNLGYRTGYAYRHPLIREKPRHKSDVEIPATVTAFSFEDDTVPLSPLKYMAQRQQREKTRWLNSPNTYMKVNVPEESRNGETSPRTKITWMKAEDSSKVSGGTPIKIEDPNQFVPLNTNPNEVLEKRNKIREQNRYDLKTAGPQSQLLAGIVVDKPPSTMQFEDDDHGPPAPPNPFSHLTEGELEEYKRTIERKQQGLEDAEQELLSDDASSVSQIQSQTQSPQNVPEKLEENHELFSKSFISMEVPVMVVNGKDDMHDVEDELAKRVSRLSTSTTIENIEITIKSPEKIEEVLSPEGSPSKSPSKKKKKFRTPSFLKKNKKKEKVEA
inactive: [1] 0.021 | volasertib -0.037 | epoxomicin -0.022 | [7] 0.066 | [4] 0.036 | [8] -0.093 | [9] -0.128 | saracatinib -0.112 | sotrastaurin 0.014 | alvocidib -0.166 | Tubastatin A 0.058 | defactinib -0.025 | rucaparib -0.036 | [10] -0.172 | encorafenib -0.166 | [6] -0.025

BDH2 (UniProt Q9BUT1)
UniProt Q9BUT1, sequence (Q9BUT1 whole entry, looked up): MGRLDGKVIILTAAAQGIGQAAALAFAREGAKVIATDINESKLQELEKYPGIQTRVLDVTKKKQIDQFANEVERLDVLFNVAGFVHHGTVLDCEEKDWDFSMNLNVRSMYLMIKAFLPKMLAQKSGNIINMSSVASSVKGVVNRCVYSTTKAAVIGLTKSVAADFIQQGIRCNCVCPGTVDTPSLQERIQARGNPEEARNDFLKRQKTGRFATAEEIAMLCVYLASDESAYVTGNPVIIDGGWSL
inactive: volasertib -0.126 | [3] 0 | [7] 0.005 | [4] 0.367 | rosiglitazone 0.001 | [8] -0.028 | [9] -0.033 | saracatinib -0.088 | sotrastaurin 0 | alvocidib -0.177 | [5] -0.061 | defactinib -0.021 | [10] 0.015 | [6] -0.039

BRMS1 (UniProt Q9HCU9)
inactive: [1] -0.034 | epoxomicin -0.018 | [7] 0.144 | [8] -0.092 | [9] -0.124 | saracatinib -0.185 | Tubastatin A 0.001 | rucaparib -0.017 | [10] 0.007 | encorafenib 0.106

AIF1 (UniProt P55008)
active: epoxomicin -0.727
inactive: volasertib 0.047 | [3] 0.078 | [4] 0.01 | rosiglitazone -0.045 | sotrastaurin 0.025 | [5] 0.15 | defactinib 0.032 | [6] -0.046

BAP18 isoform 3 (UniProt Q8IXM2)
inactive: [3] -0.028 | [7] 0.028 | [9] 0.2 | Tubastatin A 0.301 | [5] -0.129

ACSL6 isoform 1 (UniProt Q9UKU0)
active: [9] -0.459
inactive: [2] 0.08 | epoxomicin -0.159 | [3] 0.01 | [7] -0.014 | [4] 0.149 | rosiglitazone -0.069 | [8] -0.226 | saracatinib -0.041 | sotrastaurin 0.177 | Tubastatin A -0.076 | [5] -0.048 | defactinib 0.155 | [10] -0.007 | [6] 0.021

ACVR1 (UniProt Q04771)
inactive: [1] -0.104 | volasertib -0.2 | epoxomicin 0.16 | [3] -0.036 | [7] 0.065 | [4] -0.095 | [8] -0.111 | sotrastaurin -0.081 | alvocidib 0.047 | Tubastatin A -0.042 | [5] 0 | defactinib -0.095 | rucaparib 0.029 | [10] -0.106 | encorafenib 0.122 | [6] -0.156
active: [9] 0.925

ADAMTS5 (UniProt Q9UNA0)
UniProt Q9UNA0, sequence (Q9UNA0 whole entry, looked up): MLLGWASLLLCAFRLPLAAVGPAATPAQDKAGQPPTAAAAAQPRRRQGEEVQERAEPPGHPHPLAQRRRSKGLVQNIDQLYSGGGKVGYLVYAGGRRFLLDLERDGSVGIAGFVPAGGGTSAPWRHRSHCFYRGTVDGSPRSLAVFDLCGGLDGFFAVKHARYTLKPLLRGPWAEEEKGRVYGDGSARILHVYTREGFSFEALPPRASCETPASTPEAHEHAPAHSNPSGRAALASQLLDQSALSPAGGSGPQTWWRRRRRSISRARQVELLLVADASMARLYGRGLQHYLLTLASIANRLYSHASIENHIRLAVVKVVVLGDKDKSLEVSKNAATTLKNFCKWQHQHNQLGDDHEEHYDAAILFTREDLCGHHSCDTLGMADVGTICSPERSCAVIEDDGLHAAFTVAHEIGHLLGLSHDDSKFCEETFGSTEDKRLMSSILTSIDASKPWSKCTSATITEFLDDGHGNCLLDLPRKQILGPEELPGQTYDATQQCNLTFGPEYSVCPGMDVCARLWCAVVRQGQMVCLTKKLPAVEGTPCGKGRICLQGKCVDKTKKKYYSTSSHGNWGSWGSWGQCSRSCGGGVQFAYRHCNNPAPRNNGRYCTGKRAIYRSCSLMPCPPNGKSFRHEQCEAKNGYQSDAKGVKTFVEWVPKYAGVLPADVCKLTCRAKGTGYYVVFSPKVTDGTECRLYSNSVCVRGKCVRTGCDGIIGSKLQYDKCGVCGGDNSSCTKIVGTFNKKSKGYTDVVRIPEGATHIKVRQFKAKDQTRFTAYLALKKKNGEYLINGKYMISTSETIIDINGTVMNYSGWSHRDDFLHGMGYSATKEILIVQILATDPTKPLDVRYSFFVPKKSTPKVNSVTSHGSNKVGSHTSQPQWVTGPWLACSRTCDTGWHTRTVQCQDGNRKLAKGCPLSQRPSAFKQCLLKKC
inactive: [1] 0.011 | [2] -0.211 | [3] -0.092 | [7] -0.16 | [4] 0.045 | rosiglitazone -0.035 | [8] -0.018 | [9] -0.039 | saracatinib -0.107 | sotrastaurin -0.004 | alvocidib 0.007 | Tubastatin A 0.222 | [5] -0.13 | defactinib -0.021 | rucaparib -0.04 | [10] -0.048 | encorafenib -0.136 | [6] 0.028

ADAM15 (UniProt Q13444)
inactive: volasertib -0.103 | [2] -0.02 | epoxomicin 0.034 | [3] -0.177 | [7] -0.001 | [4] 0.066 | rosiglitazone -0.099 | [8] -0.028 | [9] -0.016 | saracatinib -0.241 | sotrastaurin -0.034 | alvocidib -0.091 | Tubastatin A 0.065 | [5] -0.211 | defactinib -0.04 | [10] 0.073 | [6] 0.056

ALDH2 isoform 2 (UniProt P05091)
UniProt P05091, sequence (P05091 whole entry, looked up): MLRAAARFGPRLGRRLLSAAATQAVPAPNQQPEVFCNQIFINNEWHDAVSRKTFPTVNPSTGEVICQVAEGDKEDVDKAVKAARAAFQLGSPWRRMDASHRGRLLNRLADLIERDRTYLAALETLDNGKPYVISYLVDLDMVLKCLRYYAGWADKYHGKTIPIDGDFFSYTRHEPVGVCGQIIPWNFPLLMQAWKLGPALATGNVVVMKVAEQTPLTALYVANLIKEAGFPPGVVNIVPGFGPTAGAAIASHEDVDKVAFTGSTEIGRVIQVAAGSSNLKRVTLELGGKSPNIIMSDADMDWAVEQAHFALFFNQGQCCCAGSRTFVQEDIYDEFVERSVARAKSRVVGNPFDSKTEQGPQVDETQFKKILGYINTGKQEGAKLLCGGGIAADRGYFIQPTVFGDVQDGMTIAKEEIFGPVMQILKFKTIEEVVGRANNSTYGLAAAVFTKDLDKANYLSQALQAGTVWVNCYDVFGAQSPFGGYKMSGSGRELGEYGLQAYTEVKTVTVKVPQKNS
inactive: [1] 0.183 | volasertib 0.033 | epoxomicin -0.176 | [7] -0.014 | [4] -0.015 | rosiglitazone 0.19 | [9] -0.072 | sotrastaurin 0.161 | Tubastatin A 0.005 | defactinib 0.06 | rucaparib -0.255 | encorafenib 0.097 | [6] -0.003

AASDH (UniProt Q4L235)
active: volasertib -0.445
inactive: [2] 0.141 | epoxomicin 0.028 | [3] -0.018 | [7] 0.149 | [4] 0.189 | rosiglitazone -0.044 | [8] -0.019 | [9] 0.004 | saracatinib 0.011 | sotrastaurin -0.067 | alvocidib -0.035 | Tubastatin A 0.16 | [5] -0.014 | defactinib -0.091 | [10] -0.036 | [6] -0.004

ACTR3B (UniProt Q9P1U1)
inactive: volasertib -0.063 | [2] 0.261 | [3] 0.038 | [7] -0.047 | [4] -0.05 | [9] 0.048 | Tubastatin A -0.01 | [5] -0.004 | defactinib 0.037 | [6] -0.01

ADPRH (UniProt P54922)
inactive: volasertib 0.108 | [2] 0.036 | epoxomicin -0.04 | [3] -0.067 | [7] 0.097 | [4] 0.1 | rosiglitazone 0.141 | [9] -0.313 | sotrastaurin -0.067 | Tubastatin A 0.213 | [5] -0.011 | defactinib -0.076 | [6] 0.028

AUH (UniProt Q13825)
inactive: [1] 0.011 | [3] -0.129 | [7] -0.094 | [4] 0.128 | rosiglitazone 0.021 | [8] -0.183 | [9] 0.086 | saracatinib 0.184 | alvocidib 0.016 | Tubastatin A 0.152 | [5] 0.003 | defactinib -0.055 | rucaparib 0.065 | [10] -0.062 | encorafenib -0.005 | [6] 0.006
active: volasertib 0.486

ABCA4 (UniProt P78363)
inactive: [1] 0.117 | [2] -0.202 | epoxomicin -0.046 | [3] -0.172 | [7] -0.163 | rosiglitazone 0.015 | [9] -0.087 | sotrastaurin -0.249 | alvocidib 0.277 | Tubastatin A 0.246 | [5] -0.152 | rucaparib 0.006 | encorafenib 0.006

AFDN isoform 1 (UniProt P55196)
UniProt P55196, sequence (P55196 whole entry, looked up): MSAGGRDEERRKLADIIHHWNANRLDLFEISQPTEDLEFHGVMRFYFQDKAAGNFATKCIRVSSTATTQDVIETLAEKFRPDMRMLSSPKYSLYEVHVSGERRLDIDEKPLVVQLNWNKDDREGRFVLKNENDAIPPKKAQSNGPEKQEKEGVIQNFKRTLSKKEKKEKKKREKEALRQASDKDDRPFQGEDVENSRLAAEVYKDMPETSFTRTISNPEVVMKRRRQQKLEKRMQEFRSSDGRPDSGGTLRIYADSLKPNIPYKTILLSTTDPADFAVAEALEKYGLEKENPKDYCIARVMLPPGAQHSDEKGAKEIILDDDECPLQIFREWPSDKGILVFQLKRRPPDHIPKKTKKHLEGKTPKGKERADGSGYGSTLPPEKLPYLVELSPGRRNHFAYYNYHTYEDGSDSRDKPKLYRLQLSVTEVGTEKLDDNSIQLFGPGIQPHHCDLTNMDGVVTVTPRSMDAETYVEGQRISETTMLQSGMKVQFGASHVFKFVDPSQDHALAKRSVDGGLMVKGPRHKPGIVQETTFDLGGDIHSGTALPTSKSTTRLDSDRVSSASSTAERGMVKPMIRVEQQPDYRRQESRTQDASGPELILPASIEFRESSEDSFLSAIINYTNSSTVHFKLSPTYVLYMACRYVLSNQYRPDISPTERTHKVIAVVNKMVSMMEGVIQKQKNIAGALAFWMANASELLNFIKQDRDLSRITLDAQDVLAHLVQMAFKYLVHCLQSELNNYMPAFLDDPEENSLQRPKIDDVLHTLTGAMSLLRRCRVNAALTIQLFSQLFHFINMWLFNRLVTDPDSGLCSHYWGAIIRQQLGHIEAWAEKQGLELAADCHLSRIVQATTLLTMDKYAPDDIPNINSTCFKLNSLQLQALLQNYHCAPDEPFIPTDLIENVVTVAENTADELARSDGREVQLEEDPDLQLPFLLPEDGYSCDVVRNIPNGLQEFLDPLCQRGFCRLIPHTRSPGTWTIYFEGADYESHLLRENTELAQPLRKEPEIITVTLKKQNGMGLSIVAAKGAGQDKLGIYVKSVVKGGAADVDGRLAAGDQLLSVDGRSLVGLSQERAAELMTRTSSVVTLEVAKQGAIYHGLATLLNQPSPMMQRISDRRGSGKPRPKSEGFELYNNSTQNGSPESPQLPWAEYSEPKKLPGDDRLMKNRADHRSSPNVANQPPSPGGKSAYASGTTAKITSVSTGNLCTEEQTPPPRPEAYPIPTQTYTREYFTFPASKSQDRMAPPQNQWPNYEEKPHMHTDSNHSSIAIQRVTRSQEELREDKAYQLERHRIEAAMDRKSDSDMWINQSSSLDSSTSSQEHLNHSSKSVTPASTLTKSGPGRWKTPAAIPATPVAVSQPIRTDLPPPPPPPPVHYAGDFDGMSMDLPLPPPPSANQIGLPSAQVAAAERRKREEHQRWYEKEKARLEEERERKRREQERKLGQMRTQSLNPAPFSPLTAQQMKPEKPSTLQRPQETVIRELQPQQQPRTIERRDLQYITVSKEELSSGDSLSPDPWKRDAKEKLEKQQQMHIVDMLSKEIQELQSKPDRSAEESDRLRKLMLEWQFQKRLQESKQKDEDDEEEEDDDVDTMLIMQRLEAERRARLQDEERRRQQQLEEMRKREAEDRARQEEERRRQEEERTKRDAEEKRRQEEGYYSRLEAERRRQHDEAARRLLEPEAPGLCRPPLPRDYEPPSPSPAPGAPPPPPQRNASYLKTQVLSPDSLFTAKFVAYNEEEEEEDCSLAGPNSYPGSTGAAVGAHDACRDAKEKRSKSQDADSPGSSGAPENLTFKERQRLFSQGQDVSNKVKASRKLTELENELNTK
inactive: [1] -0.019 | epoxomicin 0.064 | [3] -0.104 | [7] -0.075 | [4] -0.069 | rosiglitazone 0.104 | [8] 0.111 | [9] 0.062 | saracatinib -0.192 | sotrastaurin -0.047 | alvocidib -0.182 | [5] -0.025 | defactinib 0.021 | rucaparib 0.009 | [10] -0.175 | encorafenib 0.018 | [6] -0.302

ATXN7L3 isoform 2 (UniProt Q14CW9)
inactive: [1] -0.042 | [2] -0.166 | [3] 0.036 | rosiglitazone -0.2 | sotrastaurin 0.098 | [5] -0.038 | encorafenib 0
active: rucaparib 0.669
